# Data taken from publication PMC7819943, “Rice protein-binding microarrays: a tool to detect cis-acting elements near promoter regions in rice”.
# Over roughly 39,000 sequences, “fluorescence intensity (a.u.)” has its median near 4,300; the highest 2% begin near 39,000. Many of the other results were omitted from the sample, so the highest values are more common in it than they were.
# Molecular target: T1, OsSMF1 (Oryza sativa, UniProt Q6ZLB0 1-436)
# T1 sequence: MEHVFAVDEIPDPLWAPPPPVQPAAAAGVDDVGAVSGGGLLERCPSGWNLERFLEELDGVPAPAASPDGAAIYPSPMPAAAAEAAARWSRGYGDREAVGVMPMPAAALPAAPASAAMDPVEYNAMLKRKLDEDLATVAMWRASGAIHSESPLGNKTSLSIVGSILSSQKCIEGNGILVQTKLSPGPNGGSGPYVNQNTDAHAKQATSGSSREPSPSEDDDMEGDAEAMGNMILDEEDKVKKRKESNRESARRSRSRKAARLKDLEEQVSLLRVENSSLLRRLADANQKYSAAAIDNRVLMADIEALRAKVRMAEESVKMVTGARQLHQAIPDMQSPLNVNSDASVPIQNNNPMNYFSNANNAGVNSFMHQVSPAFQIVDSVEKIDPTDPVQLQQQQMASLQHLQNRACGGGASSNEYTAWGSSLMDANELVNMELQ
# Test: protein-binding microarray (RPBM); PBS, 2% BSA, 51.3 ng/ul salmon testes DNA, 50 uM zinc acetate, 200 nM TF, 25 C, 1 h; high values mean tight binding
# Settings: protein: recombinant; tags: N-terminal polyhistidine and DsRed monomer fusion (pET32a); chain copies: 2; label: CyDye5-dUTP incorporated in the synthesized complementary strand; 3' TTTTT single-stranded linker to array surface; dsDNA, one strand shown
# Procedure, shortened: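 Transcription factors were made in E. coli BL21-CodonPlus as N-terminal fusions to a polyhistidine tag and DsRed, then purified on Ni–NTA. After primer extension with Cy5-dUTP and blocking with 2% BSA, a custom Agilent array was exposed for 1 h at 25 °C to 200 nM protein in PBS, 2% BSA, salmon testes DNA and 50 µM zinc acetate. Washed arrays were scanned on an Axon 4000B, and the binding signal is per-feature fluorescence intensity in arbitrary units.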
row,Sequence,binding signal
1,GCAACGGAAGAGATGAGGAGATGACTCGGATGAGCGGAAGCGGAGTCACCTAGTGCAG,3180 fluorescence intensity (a.u.)
2,CGGTGGCGGGAACATGTGGGCGGTGGCAGGAGTGCAGGTGCGGAGTCACCTAGTGCAG,3810 fluorescence intensity (a.u.)
3,TCCGTTGAGATCAGCACTTTCTAGCAGCTGTACAAGAGACCGGAGTCACCTAGTGCAG,3740 fluorescence intensity (a.u.)
4,ATAAAGAAGGGAGGCAGCGGGCGAGCTGTAAAGGAGTACACGGAGTCACCTAGTGCAG,32300 fluorescence intensity (a.u.)
5,GCTCCCTCAGCCGTGGCACGTGTTCACAAGCCGTGACCAGCGGAGTCACCTAGTGCAG,4570 fluorescence intensity (a.u.)
6,AAATTTGTACCATCTTGTTGTCCATCATTCTTGACAAGAGCGGAGTCACCTAGTGCAG,3280 fluorescence intensity (a.u.)
7,ATCGTCGCGGGGCCGCCGACGGCGCGCGGTGTGGCCGACGCGGAGTCACCTAGTGCAG,6480 fluorescence intensity (a.u.)
8,CAACCTTTATCTGAAGTGGCAGGCACGTGGATTAGCAATACGGAGTCACCTAGTGCAG,5790 fluorescence intensity (a.u.)
9,CTACATCAGCTATATCTATTGTTGCTCTTACACTAAATTACGGAGTCACCTAGTGCAG,23700 fluorescence intensity (a.u.)
10,ACTGGCCGTGACGCATTTCAACCTCTTGATCTGAACTGCCCGGAGTCACCTAGTGCAG,3620 fluorescence intensity (a.u.)
11,AGTCTCAGATCTACTTGCGGCGGCGAAGGCTCGGGAGGGGCGGAGTCACCTAGTGCAG,3530 fluorescence intensity (a.u.)
12,TCAGCAGTAAAGGACAGAAGGCGAAAAGATTTGAGATCTTCGGAGTCACCTAGTGCAG,65500 fluorescence intensity (a.u.)
13,TGCTGACTATGATGCCACGTCAGCGAAACCACCCATATATCGGAGTCACCTAGTGCAG,23000 fluorescence intensity (a.u.)
14,GCGCCGCCAGCCGCTACAGGTCAGCGGCAACAGCAGGTTCCGGAGTCACCTAGTGCAG,29200 fluorescence intensity (a.u.)
15,GGCGTATTCCAAAAGCCTTGGCCACCATTATTGCGTGGCACGGAGTCACCTAGTGCAG,6820 fluorescence intensity (a.u.)
16,CTCTGTGCTGAAATGGTTAGGTATGTTTTCTTTCTGCTCTCGGAGTCACCTAGTGCAG,40700 fluorescence intensity (a.u.)
17,CTGTAGAACTTGGACCAGCAGCATCAGCAGTAGTAGCAGGCGGAGTCACCTAGTGCAG,3140 fluorescence intensity (a.u.)
18,CGGTGTTTGTAATTCATTTTATATAATGAAAATGGATTATCGGAGTCACCTAGTGCAG,44600 fluorescence intensity (a.u.)
19,AACTCCGAGCGTTGCTATGGGAGTTCCGTAAAATAGTAATCGGAGTCACCTAGTGCAG,39300 fluorescence intensity (a.u.)
20,CCGTTAGCCTCCAACGATCCAAACCGCCTCGTCATAAATACGGAGTCACCTAGTGCAG,3460 fluorescence intensity (a.u.)

row,Sequence,binding signal
1,CCTTCCCTAGGGGCGGAGCCACGTAGCTTGGGCCCCACACCGGAGTCACCTAGTGCAG,6430 fluorescence intensity (a.u.)
2,TCTGATATGGCATTGACGTGACACTTACGTGGCAATTCGACGGAGTCACCTAGTGCAG,12500 fluorescence intensity (a.u.)
3,ATCCATTGCTGCTTTCAGCTGAGTCACCAACTCCTATCCACGGAGTCACCTAGTGCAG,14100 fluorescence intensity (a.u.)
4,TTAGCTAGACTACAGCTCTAGTAGAGCTGTAGAGGTAGAGCGGAGTCACCTAGTGCAG,44000 fluorescence intensity (a.u.)
5,CATGTCAGGACGCCACGTCATCATGCTCTCTCTTTCCCCTCGGAGTCACCTAGTGCAG,33600 fluorescence intensity (a.u.)
6,CTTCCCGCCGCCGCCACTGCCACGAACAGTTCGCTCACCGCGGAGTCACCTAGTGCAG,3200 fluorescence intensity (a.u.)
7,AAGGGCAGCTCAGTCATGGCTGCCACGAGGACAGATGTGGCGGAGTCACCTAGTGCAG,4760 fluorescence intensity (a.u.)
8,GTACATCAAACATTATCAATATCGGACACATAATCCATTGCGGAGTCACCTAGTGCAG,3850 fluorescence intensity (a.u.)
9,TCCATACATTATTGACGTAATCATAAATATACATCCATGTCGGAGTCACCTAGTGCAG,3360 fluorescence intensity (a.u.)
10,TTACTAGTACATTTAATATATTTATTTAATGTATTTGTATCGGAGTCACCTAGTGCAG,3140 fluorescence intensity (a.u.)
11,AGCAGCGGGCTACAGATTTATAGCCAGCTGTAGCACGGATCGGAGTCACCTAGTGCAG,33200 fluorescence intensity (a.u.)
12,GCTAGCTAAGAGCGAGCTTCATTAACATACGAGACAGAGACGGAGTCACCTAGTGCAG,4530 fluorescence intensity (a.u.)
13,ACCCACACACCCACACCCACACGTCAAAGACCCACGGTTTCGGAGTCACCTAGTGCAG,3160 fluorescence intensity (a.u.)
14,AATGTGACCACGTCATCCCCTTCTTTCCCTTTCCCCTCTTCGGAGTCACCTAGTGCAG,33300 fluorescence intensity (a.u.)
15,TTCCCAAAAGGAGGCCCAATGAGAACTTGTATAGTCCTATCGGAGTCACCTAGTGCAG,19500 fluorescence intensity (a.u.)
16,ATTGATGTTACATGCCTCGCAAGCGATGACACGGCAAGCTCGGAGTCACCTAGTGCAG,5060 fluorescence intensity (a.u.)
17,GCCATCCAACTATTTTCATGGATCAACATCATAGTAGTATCGGAGTCACCTAGTGCAG,3140 fluorescence intensity (a.u.)
18,CAAGGGAGCTGGTAACACTCATCATTTCCGTTCTTCAAATCGGAGTCACCTAGTGCAG,3250 fluorescence intensity (a.u.)
19,TGTGTTCTGCAATGCATAATTGCACCAGTTCTAGTACCTGCGGAGTCACCTAGTGCAG,45300 fluorescence intensity (a.u.)
20,ACCGGCTCACTTATGCGCGCGCGGCGCTGAGGTGGCCGCACGGAGTCACCTAGTGCAG,5200 fluorescence intensity (a.u.)

row,Sequence,binding signal
1,AGTAGCAAAACCTGTTTGTAGAGGAAATTATTATAGTGTTCGGAGTCACCTAGTGCAG,53700 fluorescence intensity (a.u.)
2,GAGTTGTCAAGGGATGTCATCCCGACGTCAACACGATGGCCGGAGTCACCTAGTGCAG,4620 fluorescence intensity (a.u.)
3,AGTGCCTATGTGGCGTTGACGTGGCGCTTACGTGGCAATTCGGAGTCACCTAGTGCAG,27500 fluorescence intensity (a.u.)
4,TCATACACATACAACTTTTCAGTCACATCATTTACAATTTCGGAGTCACCTAGTGCAG,29000 fluorescence intensity (a.u.)
5,CTGCTCCACGCATTCACCAACGCTCCCTGCGATGTTTTAGCGGAGTCACCTAGTGCAG,4260 fluorescence intensity (a.u.)
6,GTGATATTCTGTCTTCCTGTGATATCAGCACTGTTTTATGCGGAGTCACCTAGTGCAG,3450 fluorescence intensity (a.u.)
7,TCGCTGATGAAAATGATGAGCATGGTGAGGGGAAGAAGGGCGGAGTCACCTAGTGCAG,22400 fluorescence intensity (a.u.)
8,ACCTTCATTGGATCTGCCTCCCTGCAAGCCTCTGCCTCAACGGAGTCACCTAGTGCAG,43300 fluorescence intensity (a.u.)
9,CGCCATGGGCGAGGCGGTGAAGGGGCCAGTGGTGGTGACGCGGAGTCACCTAGTGCAG,4250 fluorescence intensity (a.u.)
10,TGTAAACATCCCATACTGGCTCTTACGCAAAACTTTCACCCGGAGTCACCTAGTGCAG,54100 fluorescence intensity (a.u.)
11,ACCAACGAACGGACGCTGTCATGTCACCTCTCTTAATCTTCGGAGTCACCTAGTGCAG,3740 fluorescence intensity (a.u.)
12,CCATAATCACACTTCAATAGTAGTACTACCACAATTGCATCGGAGTCACCTAGTGCAG,45100 fluorescence intensity (a.u.)
13,CGGTATCGACGCAGCGTCTGAATGCAAGGGCCCGTGGTCACGGAGTCACCTAGTGCAG,27400 fluorescence intensity (a.u.)
14,CCTACACATATATATATATATATGCATGGCAACTTGGCAACGGAGTCACCTAGTGCAG,3340 fluorescence intensity (a.u.)
15,CCCAAAGCTGACGTACAGCACCGACCCGGTCGGCTGCTCGCGGAGTCACCTAGTGCAG,4200 fluorescence intensity (a.u.)
16,TAGCAAGAGACCTTGTTGAGCATGTCATCAATGTCAAGTGCGGAGTCACCTAGTGCAG,4150 fluorescence intensity (a.u.)
17,TTTCAAAATATTCAGTTTGAGAATATGTAAATCTTATGGGCGGAGTCACCTAGTGCAG,20100 fluorescence intensity (a.u.)
18,ACCTTGTACTTTTGTCTACATATGTGTCATTCTATCTTGGCGGAGTCACCTAGTGCAG,5120 fluorescence intensity (a.u.)
19,GGCGGCAGCGACGGCGGAGGCGAGGGAGGGGAGGCGGCGGCGGAGTCACCTAGTGCAG,3930 fluorescence intensity (a.u.)
